Unmarked numbers belong to inactive results. Calls of active or inactive are those of the source. The rule behind the calls is not given here.
test system: HIV-1 nucleocapsid protein NCp7 (binding to TG oligonucleotide); test: HIV Nucleocapsid (AID 346); settings: HIV-1 NC / fluorescein-TGTGTGTG probe, fluorescence polarization;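 note: potency is for inhibitors that block NC binding and lower polarization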
In short: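 Reagents dispensed (10 nM TG4xF, 100 nM HIV-1 NC), plates spun, compounds pin-transferred, then incubated 1 hr at room temperature before FP imaging. Buffer: Hepes pH 7.5, 250mM NaCl, 1uM ZnCl2, 100 uM TCEP, 5 mM 2-mercaptoethanol.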
Potency is the fitted concentration of half-maximal effect.

Structure (SMILES)	Potency
COc1ccccc1-c1nccc(N2CCN(C)CC2)n1	> 20 µM
COc1cccc(Cn2c(=O)c(-c3ccc(Cl)cc3)nc3cnc(N4CCOCC4)nc32)c1	> 20 µM
COc1ccc(-c2nc3cnc(OC)nc3n(Cc3ccc(F)cc3)c2=O)cc1	> 20 µM
CS(=O)(=O)N1CCC2(CCCN(C(c3ccccc3)c3ccccc3)C2)CC1	> 20 µM
COc1ccccc1-c1ccc2ncnc(NCc3cnc(C)cn3)c2c1	> 20 µM
CN1CCN(c2ncc3nc(-c4cn(C)c5ccccc45)c(=O)n(C)c3n2)CC1	> 20 µM
COc1ccccc1CNc1ncnc2ccc(-c3cccc(C#N)c3)cc12	> 20 µM
COc1ccc(Oc2ncc3nc(-c4ccc(F)cc4)c(=O)n(C[C@H]4CCCO4)c3n2)cc1	> 20 µM
CN1CCN(c2ncc3nc(-c4ccccc4)c(=O)n(CCC#N)c3n2)CC1	> 20 µM
O=c1c(-c2ccc(Cl)cc2)nc2cnc(N3CCOCC3)nc2n1C1CC1	> 20 µM
COc1cccc(Cn2c(=O)cnc3cnc(Oc4cccc(Cl)c4)nc32)c1	> 20 µM
O=C(c1cc(C(F)(F)F)cc(C(F)(F)F)c1)N1CCC2(CC1)CCN(c1ccccn1)CC2	> 20 µM
Cc1noc(C)c1C(=O)N1CCC2(CC1)CN(c1ccccc1)C2	> 20 µM
COCCn1c(=O)c(-c2cc(F)cc(F)c2)nc2cnc(OC)nc21	> 20 µM
CN(C)Cc1ccccc1-c1ccc2ncnc(NC3CCNCC3)c2c1	> 20 µM
COc1cccc(Cn2c(=O)c(-c3ccc(Cl)cc3)nc3cnc(N(C)C)nc32)c1	> 20 µM
O=C(Nc1ccccc1)N1CC2(CCN(S(=O)(=O)c3ccccc3)CC2)C1	> 20 µM
COc1ccccc1CNc1nc(-c2ccccc2CN(C)C)nc2ccccc12	> 20 µM
COCCn1c(=O)c(-c2ccc(Cl)cc2)nc2cncnc21	> 20 µM
COCCn1c(=O)c(-c2cccc(C#N)c2)nc2cnc(OCc3ccccc3)nc21	> 20 µM

Structure (SMILES)	Potency
Cc1noc(C)c1-c1ccc2ncnc(NCc3cccnc3)c2c1	> 20 µM
c1ccc(CNc2nc(-c3cccnc3)nc3ccccc23)cc1	> 20 µM
Cc1cnc(CNc2ncnc3ccc(-c4ccoc4)cc23)cn1	> 20 µM
COC(=O)N1CCC[C@@]2(CCN(C(=O)Nc3cccc(C#N)c3)C2)C1	> 4 µM
Cn1c(=O)c(-c2cccc(F)c2)nc2cncnc21	> 20 µM
Clc1ccccc1-c1nc(NCc2cccnc2)c2ccccc2n1	> 20 µM
COc1ccccc1-c1nccc(NC2CCNCC2)n1	> 20 µM
c1cncc(-c2nc(NCCN3CCOCC3)c3ccccc3n2)c1	> 20 µM
COC(=O)N1CCC[C@@]2(CCN(C(c3ccccc3)c3ccccc3)C2)C1	> 20 µM
COCCn1c(=O)c(-c2cc(F)cc(F)c2)nc2cnc(Nc3cccc(OC)c3)nc21	3.99 µM (active)
Cc1noc(C)c1C(=O)N1CCC2(CC1)CCN(C(c1ccccc1)c1ccccc1)CC2	> 20 µM
N#Cc1ccccc1-c1ccc2ncnc(NCc3cccs3)c2c1	> 20 µM
COc1ccccc1CNc1cc(-c2ccccc2C)ncn1	> 20 µM
COc1ccccc1CN1CC[C@@]2(CCCN(S(C)(=O)=O)C2)C1	> 20 µM
O=c1cnc2cnc(N3CCNCC3)nc2n1C1CC1	> 20 µM
CN(C)C(=O)c1ccc(-c2cc(NCc3cccs3)ncn2)cc1	> 20 µM
CNc1ncncc1-c1ccccc1OC	> 20 µM
O=C(c1cnccn1)N1CCC[C@@]2(CCN(Cc3nccs3)C2)C1	> 20 µM
COc1ccc(-c2nc3cnc(N4CCOCC4)nc3n(-c3ccc(OC)cc3)c2=O)cc1	> 20 µM
COc1ccc(C(=O)N2CCC3(CCCN(c4ccccc4)C3)CC2)cc1	> 20 µM
